Most compounds without a hit are left out; they make up all but 3.4% or so of the library.
PLK1 PBD block: blocks phosphopeptide binding to human PLK1 polo-box domain; P53350; Plk1 PBD binding of FITC phosphopeptide, fluorescence polarization; Potency, µM, usual class: inhibitors; actives 2.8% (n = 360,000); AID 720504; also: series mostly up to about 57 µM; nearly all actives have a fitted effect of over 65% in size
GLS inh: blocks human kidney-isoform glutaminase activity; O94925; GLS enzymatic activity, qHTS titration; Potency, µM (titrated, usually from 45.5 µM), usual class: inhibitors; actives 0.21% (n = 410,000)
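Compounds were pin-transferred onto hKGA, after which L-glutamine (1 mM solution) and a detection mix of glutamate oxidase, HRP and Amplex Red were added. Initial and 30 min RT fluorescence reads were collected.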
VDR inh: blocks the human vitamin D receptor; VDR-SRC2-3 peptide fluorescence polarization, 2 h; Potency, µM, hits mostly inhibitors; actives 0.93% (n = 400,000); P11473
Target sequence (P11473 whole entry, looked up): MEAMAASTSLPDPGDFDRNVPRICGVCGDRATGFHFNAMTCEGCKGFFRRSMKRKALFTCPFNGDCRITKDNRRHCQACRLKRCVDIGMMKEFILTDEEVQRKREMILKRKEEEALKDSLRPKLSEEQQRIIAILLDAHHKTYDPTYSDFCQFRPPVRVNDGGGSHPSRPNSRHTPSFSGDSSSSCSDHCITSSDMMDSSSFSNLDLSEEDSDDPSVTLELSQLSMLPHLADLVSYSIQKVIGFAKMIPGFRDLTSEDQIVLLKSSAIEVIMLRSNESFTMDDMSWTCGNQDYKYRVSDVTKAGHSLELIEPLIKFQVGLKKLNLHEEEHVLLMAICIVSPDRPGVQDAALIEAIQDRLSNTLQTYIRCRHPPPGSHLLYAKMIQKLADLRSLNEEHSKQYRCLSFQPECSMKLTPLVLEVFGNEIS
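FP read-out; VDR + SRC2-3 coactivator peptide; 23 nl compound by pintool; 2 h RT incubation; reagents held at 4 deg C, protected from light.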
GCN5L2 inh: inhibitors of human GCN5L2 histone acetyltransferase. Q92830. GCN5L2 HAT assay, ThioGlo1 CoA-SH fluorescence. Potency, µM (titrated, usually from 58.9 µM), actives largely listed as inhibitors. actives 0.21% (n = 390,000). AID 504327
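ThioGlo1-coupled HAT assay: 20nM GCN5L2, 70uM acetyl-CoA, 75uM H3(1-25) peptide, pH 7.5. Fluorescence read at 340/540nm at start and after 20 min at room temperature.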
PKM2 act: increases activity of human pyruvate kinase M2. AID 1631. Potency, µM (top dose mostly 57.5 µM), usual class: activators. actives 0.34% (n = 260,000). purified PKM2, Kinase-Glo ATP luminescence, activation; response scale: 0% is enzyme alone, no compound; also: nearly all actives have a fitted effect of over 55% in size
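ATP formation by purified human PK-M2, quantified via coupled luciferase luminescence after 1 h at room temperature with 0.1 mM ADP and 0.5 mM PEP final.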
Mito fusion act: blocks mitochondrial division or promotes mitochondrial fusion; S. cerevisiae fusion-defective mutant growth rescue, CellTiterGlo 48 h; AID 485298; Potency, µM (highest dose often 46.1 µM), hits mostly activators; actives 0.23% (n = 320,000); also: nearly all actives have a fitted effect of over 45% in size
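Compounds are tested for their ability to restore growth of mitochondrial fusion-defective yeast strains at non-permissive 37C in YPEG medium over 48 hours. Viability is quantified by luciferase luminescence.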
A number is an active result; i = inactive; ? = inconclusive; nt = no result given; ! = a repeat was not active; [ ] = dose if it differs, or a comment. Calls follow the shape of the dose curve; as a rule, active = well fitted curve in the direction sought with a large enough effect; inconclusive = small, poorly fitted or top-dose-only effect, or another doubt; inactive = no such curve, though single readings can be large; an effect the other way counts as inactive or inconclusive.

SMILES	PLK1 PBD block	GLS inh	VDR inh	GCN5L2 inh	PKM2 act	Mito fusion act
Nc1nnnn1/N=C/c1cc(Cl)cc(Cl)c1O	12µM	i	i	i	i	i
COc1ccc2[nH]c3c(=O)n(Cc4ccc(C(=O)N5CCC(C(N)=O)CC5)cc4)c(=S)[nH]c3c2c1	21µM	22µM	?	i	i	i
O=C(COC(=O)c1ccccc1O)NCCCc1ccccc1	29.9µM	i	i	i	i	i
N#Cc1c(NC(=O)c2cnccn2)sc2c1CCCC2	26.7µM	i	i	i	i	i
CC(N)(C(=O)O)c1ccc(P(=O)(O)O)cc1 (stereo not given)	nt	nt	i	i	nt	nt
CCc1ccc(Nc2ccc(C(=O)O)cc2[N+](=O)[O-])cc1	i	i	i	i	nt	20µM
CCCS(=O)(=O)c1nc(S(=O)(=O)c2ccc(C)cc2)c(N2CCC3(CC2)OCCO3)s1	i	i	i	i	nt	i
COc1ccc(CCNC(=O)C2CCCN(C(=O)c3ccc(Cl)cc3)C2)cc1 (stereo not given)	i	i	i	i	i	i
COCCCn1cc(CN2CC(N3CCCCC3)CS2(=O)=O)nn1 (stereo not given)	i	i	nt	nt	nt	nt
O=C(Nc1ccc(N2CCOCC2)cc1)c1ccc([N+](=O)[O-])cc1	i	i	i	i	i	i
COC(=O)C1=C(C(=O)OC)[C@@H]2N(C)c3ccc(OC)cc3[C@@]23C[C@@H](C(=O)OC)N(S(=O)(=O)c2c(C)noc2C)C3=N1	nt	nt	nt	nt	i[11.5 µM]	nt
CCN(C(=O)CCS(=O)(=O)c1ccc2c(c1)CCN2C(C)=O)c1cccc(C(F)(F)F)c1	nt	i	i	i	nt	nt
COc1ccc(-c2nnc3sc(-c4ccccn4)nn23)cc1	nt	nt	nt	i	i	i
CCOC(=O)CSc1nnc(COc2ccc3ccccc3c2)o1	27µM	?	i	i	i	i
COc1ccc(C(=O)NC2CCCCCCC2)cc1OC	i	i	i	nt	nt	nt
Cc1cc(C)c(N=C2CCCN2Cc2ccccc2)c(C#N)c1	i	i	i	i	i	i
COc1ccc(/C=N/n2cnc3c([nH]c4ccccc43)c2=O)cc1CO	10.6µM	?	?	i	i	i
CCOC(=O)C1CCN(S(=O)(=O)c2ccc3c(c2)N(C(C)=O)CC(C)S3)CC1 (stereo not given)	19µM	i	?	i	nt	i
C/C(=C(/CCO)SS/C(CCO)=C(\C)N(C=O)Cc1cnc(C)nc1N)N(C=O)Cc1cnc(C)nc1N	nt	i	32µM	i	nt	nt
N#C/C(=C(/O)c1ccc2c(c1)OCO2)c1nc2cc(C(F)(F)F)ccc2s1	?	i	i	i	i	i
CSc1cccc(N2C(=O)C3CCCN3C2=S)c1 (stereo not given)	10.6µM	i	i	i	nt	i
CCC1OC(=O)C[C@H](O)C(C)[C@@H](O[C@@H]2OC(C)C(O)C(N(C)C)C2O)C(CCN2CC(C)CC(C)C2)CC(C)C(=O)/C=C/C(C)=C\[C@@H]1COC1OC(C)C(O)C(OC)C1OC (stereo not given in full)	nt	?	i	i	nt	nt
COC(=O)NC1CCC(NC(=O)OC)CC1 (stereo not given)	27µM	i	i	i	i	i
Cc1sc2nc[nH]c(=S)c2c1-c1ccccc1	?	?	89µM	i	i	i
Nc1ncnn1Cc1ccccc1	i	i	nt	nt	nt	nt
SMILES	PLK1 PBD block	GLS inh	VDR inh	GCN5L2 inh	PKM2 act	Mito fusion act
CCCC(=O)NC(c1ccc(Cl)cc1)c1ccc2cccnc2c1O (stereo not given)	i	i	i	i	i	i
CN(C)S(=O)(=O)c1ccc(C(=O)NCC2CC2(Cl)Cl)cc1 (stereo not given)	24µM	i	?	i	i	i
O=C1CC(=O)OC(c2ccc([N+](=O)[O-])cc2)O1	6µM	i	nt	nt	nt	nt
Cc1ccc(OCC(=O)Sc2ccc(C)cc2)cc1	6µM	i	45µM	i	i	i
COc1ccc(C(=O)c2ccccc2)c(O)c1O	nt	nt	?	i	nt	nt
CCOC(=O)c1c(NC(=O)c2ccccc2C(=O)O)sc2c1CCCC2	i	i	i	i	i	i
COC(=O)c1ccc(/C=C/C(=O)c2cccc(OC)c2)cc1	i	i	22.4µM	i	i	i
CC(=O)Nc1ccc(N2C(=O)c3cccc4c(O)ccc(c34)C2=O)cc1	4.7µM	i	i	i	nt	i
